Results as given in PubChem BioAssay.
Inconclusive results are not listed. Activity calls are given as the source filed them. Cut-off not given; nearly all actives show AC50 up to about 37 µM.

test: growth inhibition of DIPG glioma cells, dose response, cell-based, SU-DIPG-XIII, MIPE4.0, CellTiter-Glo, qHTS (AID 1347061); settings: SU-DIPG-XIII viability, CellTiter-Glo ATP luminescence;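 further: cells exposed to compound for 48 hours before readout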

SMILES | outcome | AC50
C/C(=C\C(=O)Nc1ccccc1C(=O)O)c1ccc2ccccc2c1 | inactive | –
O=C(O)C1=NC(C(=O)O)CC(/C=C/N2c3cc(O)c(OC4OC(CO)C(O)C(O)C4O)cc3CC2C(=O)O)=C1 (stereo not given) | inactive | –
O=C(O)c1cc(O)c2c(c1)C(=O)c1cccc(O)c1C2=O | inactive | –
CC(=O)N1CCN(c2ccc(OCc3nn(C)c(C)c3-c3cccc4c(CCCOc5cccc6ccccc56)c(C(=O)O)n(Cc5cccnc5)c34)cc2)CC1 | – | 9.35 µM (active)
CC1COC2(CCN(c3nc(=O)c4cc(C(F)(F)F)cc([N+](=O)[O-])c4s3)CC2)O1 (stereo not given) | inactive | –
CN(C)c1nc(Cc2ccc(NC(=O)c3ccc(C(F)(F)F)cc3)cc2)nc(N(C)C)c1CC(=O)O | inactive | –
CN1[C@@H]2CC(OC(=O)[C@@H](CO)c3ccccc3)C[C@H]1[C@H]1O[C@H]12 (stereo not given in full) | inactive | –
CO/N=C(/C(=O)N[C@@H]1C(=O)N2C(C(=O)O)=C(Cn3ccc(=N)n3CCO)CS[C@H]12)c1csc(N)n1 | inactive | –
Nc1nc(F)nc2c1ncn2[C@@H]1O[C@H](CO)[C@@H](O)[C@H]1O | – | 1.05 µM (active)
C=C1/C(=C\C=C2/CCC[C@]3(C)[C@@H]([C@H](C)/C=C/[C@H](C)C(C)C)CC[C@@H]23)C[C@@H](O)C[C@@H]1O | – | 8.33 µM (active)
CC(C)(O)Cn1c(NC(=O)c2ccc(-c3cn[nH]c3)s2)nc2cc(CN3CCOCC3)ccc21 | – | 2.64 µM (active)
CC(C)(C)OC(=O)N[C@H]1CCCCC/C=C\[C@@H]2C[C@@]2(C(=O)NS(=O)(=O)C2CC2)NC(=O)[C@@H]2C[C@@H](OC(=O)N3Cc4cccc(F)c4C3)CN2C1=O | inactive | –
CC(NCc1ccc2c(c1)nc(NC(=O)c1ccc(-c3cn[nH]c3)s1)n2CC(C)(C)O)C(C)(C)C (stereo not given) | – | 3.32 µM (active)
O=C(NNC(=O)c1ccc(CNS(=O)(=O)c2ccc(F)c(Cl)c2)cc1)c1ccccc1 | inactive | –
Nc1nc(=O)n([C@H]2CSC(CO)O2)cc1F (stereo not given in full) | inactive | –
C=C1C[C@@]2(O)O[C@@]3(C[C@H]2C(C)C)[C@@H](C)CC[C@@H]13 | inactive | –
CCCCCCCCCCCCCC(=O)N[C@H](CO)[C@H](O)c1ccc([N+](=O)[O-])cc1 | inactive | –
C[C@]12CC[C@H](O)CC1=CCC1C2CC[C@]2(C)C(n3cnc4ccccc43)=CCC12 (stereo not given in full) | inactive | –
OC[C@H]1O[C@@H](OCCc2ccc(O)cc2)[C@H](O)[C@@H](O)[C@@H]1O | inactive | –
CC[C@H]1OC(=O)[C@H](C)[C@@H](O[C@H]2C[C@@](C)(OC)[C@@H](O)[C@H](C)O2)[C@H](C)[C@@H](O[C@@H]2O[C@@H](C)C[C@H](N(C)C)[C@H]2O)[C@](C)(O)C[C@@H](C)C(=O)[C@H](C)[C@@H](O)[C@]1(C)O | inactive | –

SMILES | outcome | AC50
Cc1ccnc(NS(=O)(=O)c2ccc(NC(=O)Nc3ccc(S(=O)(=O)Nc4nccc(C)n4)cc3)cc2)n1 | inactive | –
CC(C)(C)COc1ccc(-n2cc(C(=O)O)cn2)cc1C#N | inactive | –
Nc1n[nH]c2nnc(-c3c(-c4ccccc4)nn4ccccc34)cc12 | – | 20.9 µM (active)
CCC(CC)[C@H](NC(C)=O)[C@@H]1[C@H](O)[C@@H](C(=O)O)C[C@H]1N=C(N)N | inactive | –
CCCCCNC(=O)N1CCC(CN(Cc2ccc(Cl)cc2)Cc2ccc([N+](=O)[O-])s2)C1 (stereo not given) | inactive | –
c1nc2nc(Nc3ccc(N4CCOCC4)cc3)nc(NC3CCCCC3)c2[nH]1 | – | 9.35 µM (active)
CCC(C)CCCCC(=O)N[C@@H](CCN)C(=O)NC(C(=O)N[C@H](CCN)C(=O)N[C@@H]1CCNC(=O)C([C@@H](C)O)NC(=O)[C@@H](CCN)NC(=O)[C@@H](CCN)NC(=O)[C@@H](CC(C)C)NC(=O)[C@H](Cc2ccccc2)NC(=O)[C@H](CCN)NC1=O)[C@@H](C)O (stereo not given in full) | inactive | –
Nc1ccn([C@H]2CS[C@@H](CO)O2)c(=O)n1 | inactive | –
CN(C)CCCNC(=O)c1ccc(-c2cc(O)c3ncccc3c2)cc1 | inactive | –
NC1CCC(Nc2nc(Nc3ccc(C(=O)N4CCCCC4)cc3)c3ncn(-c4cccc(F)c4)c3n2)CC1 (stereo not given) | inactive | –
N#CC(=C(O)c1ccc(Cl)cc1Cl)c1nc2cc(Cl)ccc2c(=O)[nH]1 | inactive | –
Cc1cnn(C)c1C(=O)Nc1cc(Nc2ccc3c(/C=C/c4ccccn4)n[nH]c3c2)ccc1F | – | 13.2 µM (active)
COC1=C2C[C@@H](C)C[C@H](OC)[C@H](O)[C@@H](C)/C=C(\C)[C@H](OC(N)=O)[C@@H](OC)/C=C/C=C(\C)C(=O)NC(=CC1=O)C2=O | – | 0.372 µM (active)
CNC(=O)c1ccc(Nc2cc(Nc3ccccc3S(=O)(=O)C(C)C)c3cc[nH]c3n2)nc1 | – | 16.6 µM (active)
COc1ccc(CC2SC(=O)NC2=O)cc1C(=O)NCc1ccc(C(F)(F)F)cc1 (stereo not given) | inactive | –
Cc1nc2c([nH]1)CCN(C(=O)c1ccc(NC(=O)c3ccccc3-c3ccccc3)cc1)c1ccccc1-2 | inactive | –
O=C(C=CC#Cc1cccc(NS(=O)(=O)c2ccccc2)c1)NO | – | 14.8 µM (active)
Nc1ncnc2c1ncn2[C@@H]1O[C@@H](CO)[C@H](O)[C@@H]1O | inactive | –
C[C@H](NCc1ccc2c(c1)nc(NC(=O)c1ccc(-c3cn[nH]c3)s1)n2CCc1ccccc1)C(C)(C)C | – | 2.96 µM (active)
CC(C)C(=O)Oc1ccc(CO)cc1[C@H](CCN(C(C)C)C(C)C)c1ccccc1 | inactive | –
